AMA1-RON2 inh – inhibitors of Plasmodium falciparum AMA1-RON2 interaction | Potency, µM (top dose mostly 58.2 µM), most hits filed as inhibitors | AlphaScreen AMA1-biotinylated RON2 peptide binding | actives 0.2% (n = 360,000); further: nearly all actives have a fitted effect of over 45% in size
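AMA1 (3D7) with his tag at 25 nM final met compounds first, then biotinylated RON2 peptide at 25 nM; detection used donor plus acceptor beads, 10 µg/mL apiece, read by AlphaScreen after 30 min at room temperature.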
HCV inhibitor – blocks hepatitis C virus | Huh7.5.1 HCVcc-Cre infection, luciferase reporter, 44 h | Potency, µM (doses to about 41.8 µM), actives largely listed as inhibitors | actives 3.4% (n = 340,000) | AID 651820
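Infectious HCVcc-Cre (~0.5 moi) was added to cells just after compound, with cells seeded 4 h earlier at 1,000 per well. Luciferase activity after 44 h culture reported infection; substrate was incubated 15 min at room temperature before reading.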
NS1 function inh – inhibitors of influenza NS1 protein function. Potency, µM (doses to about 46.1 µM). actives 0.4% (n = 270,000). AID 2326; calls by dose curve; further: actives are rising curves; nearly all actives have a fitted effect of over 50% in size
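Read-out: OD600 growth recovery of NS1-expressing budding yeast. Cells grown overnight at 30C in -URA glucose medium, washed, resuspended and diluted 1:100 in 2% galactose assay medium, pH 6.0. Same strain lacking NS1 served as positive control.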
Pf growth 48h – P. falciparum growth inhibition at 48 hours (one generation); P. falciparum luciferase growth in erythrocytes, 48 h; Potency, µM (top dose mostly 28.7 µM), actives largely listed as inhibitors; actives 5.9% (n = 310,000)
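Luciferase-expressing parasites in RBCs, 2% Hct / 0.1% parasitemia final; RPMI 1640 + 0.5% Albumax; 37 C, 5% CO2, one generation; luminescence read-out, lower signal = inhibition.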
SARS PLpro yeast – blocks SARS-CoV papain-like protease in a yeast assay. actives 0.19% (n = 330,000). Potency, µM (titrated, usually from 32.9 µM), actives largely listed as activators. AID 485353. S. cerevisiae expressing SARS-CoV PLpro, growth rescue; calls by dose curve; further: nearly all actives have a fitted effect of over 55% in size
Pf growth 96h – P. falciparum growth inhibition at 96 hour, primary screen for plastid delayed-death inhibitors | P. falciparum luciferase reporter growth, 96 h | Potency, µM (titrated, usually from 28.7 µM), most hits filed as inhibitors | actives 6.9% (n = 320,000) | AID 504834
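Cell-based qHTS: luciferase-tagged P. falciparum in erythrocytes (2% hematocrit, 0.05% parasitemia final) incubated with compounds for 96 hours, 37 C, 5% CO2; luciferase detection reagent then added and luminescence measured.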
HCV inh confirm – confirmation of hepatitis C virus inhibitors; Potency, µM (series often up to 41.8 µM), actives largely listed as inhibitors; actives 78% (n = 640); shares compounds with HCV inhibitor; HCVcc-Cre infectious virus cell assay, luciferase, inhibition; further: nearly all actives have a fitted effect of over 80% in size
HCV cytotox – host cell cytotoxicity counter-screen for HCV inhibitors | HCV host cell line cytotoxicity counterscreen | actives 22% (n = 640) | shares compounds with HCV inhibitor | Potency, µM (top dose mostly 41.8 µM), usual class: inhibitors;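 further: 44 h compound exposure; nearly all actives have a fitted effect of over 55% in size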
Numbers stand for hits; i = inactive; ? = inconclusive; nt = not tested or not shown; [ ] = dose if it differs, or a comment. Sampled rows, rich in hits. Any-hit rate of the full collection: about 12%. Unless noted, the call rests on the fitted dose curve; in most records, active means well fitted curve in the direction sought with a large enough effect; inconclusive means small, poorly fitted or top-dose-only effect, or another doubt; inactive means no such curve, though single readings can be large; an effect the other way counts as inactive or inconclusive.

SMILES | AMA1-RON2 inh | HCV inhibitor | NS1 function inh | Pf growth 48h | SARS PLpro yeast | Pf growth 96h | HCV inh confirm | HCV cytotox
CCCCNC(=O)CSc1nc2cc3c(cc2c(=O)n1Cc1ccco1)OCO3 | i | ? | nt | i | i | i | 14µM | i
COc1ccc(C2CC(=O)C3=C(C2)Nc2ncnn2C3c2ccccc2C)c(OC)c1 (stereo unspecified) | i | 3.5µM | i | 7.4µM | i | 8.3µM | 7µM | i
COc1ccc(NC(=O)Nc2cccc(Cl)c2Cl)c(OC)n1 | i | 2.8µM | i | ? | i | 9.3µM | ? | i
COc1cc2c(cc1NC(=O)COC(=O)c1ccccc1)oc1ccccc12 | nt | nt | i | i | i | i | nt | nt
O=C(COC(=O)c1ccccc1[N+](=O)[O-])Nc1nnc(-c2ccccc2)o1 | i | i | nt | i | i | i | nt | nt
COc1ccc(NC(=S)N2CCCC(c3nc4ccc(C)cc4[nH]3)C2)cc1 (stereo unspecified) | i | 5µM | i | i | i | ? | 0.035µM | i
c1ccc(Nc2nc(NCc3ccco3)c3ccccc3n2)cc1 | i | 4µM | i | ? | i | ? | 14µM | 25µM
Cc1cc(F)ccc1NCc1ccc([N+](=O)[O-])cc1 | ? | i | nt | i | i | ? | nt | nt
COC1C(O)C(C)OC(OC2CCC3(C)C(CCC4C3C(O)CC3(C)C(C5=CC(=O)OC5)CCC43O)C2)C1O (stereo unspecified) | i | 1.6µM | nt | nt | nt | nt | 1.1µM | ?
CC[n+]1c(/C=C2\Sc3ccccc3N2C)ccc2cccc(C)c21 | i | 2.8µM | i | ? | i | i | 2.5µM | 2.5µM
COc1cc2c(cc1NC(=O)COC(=O)CNS(=O)(=O)c1ccc(C)cc1)oc1ccccc12 | i | ? | i | i | i | i | 7.9µM | i
COc1ccc(S(=O)(=O)N[C@@H](C)C(=O)OCC(=O)Nc2cc3oc4ccccc4c3cc2OC)cc1 | i | 6.3µM | i | i | i | i | 22µM | i
COc1ccc(Cl)cc1NC(=O)C(C)OC(=O)C1=NNC(=O)CC1 (stereo unspecified) | i | ? | nt | i | i | i | ? | i
Cc1cc2c(=O)n(Cc3ccco3)c(SCC(=O)NCc3ccco3)nc2s1 | i | 3.5µM | i | ? | i | nt | 2.8µM | i
Cc1cc(C)c(C(=O)OCCNC(=O)c2cccnc2)cc1C | i | 8.9µM | i | i | i | i | ? | i
CN1CCCN(C)C1c1cc([N+](=O)[O-])ccc1O | nt | nt | i | nt | nt | nt | nt | nt
Cc1ccc(NC(=O)C2CCCN(S(=O)(=O)c3cccnc3)C2)c(C)c1 (stereo unspecified) | i | i | i | ? | i | i | nt | nt
CCOc1cccc(C(=O)Nc2ccc(N(CC)CC)cc2)c1 | ? | ? | i | i | i | ? | nt | nt
CCCCn1c(SCc2nc3ccccc3s2)nc2cc(S(N)(=O)=O)ccc21 | i | ? | i | nt | i | ? | 18µM | i
CN1CCN(c2ccc([N+](=O)[O-])c3no[n+]([O-])c23)CC1 | i | 2.2µM | i | ? | i | ? | 22µM | 22µM
O=C(NC1c2ccccc2-c2ccccc21)c1ccco1 | i | ? | i | ? | i | ? | 7.9µM | i
CC1(C2CC(C(F)(F)F)n3nc(C(=O)O)cc3N2)CC1 (stereo unspecified) | i | i | i | i | i | i | nt | nt
COc1cc2c(cc1NC(=O)COC(=O)[C@@H](NS(=O)(=O)c1cccc(Cl)c1)C(C)C)oc1ccccc12 | i | ? | ? | i | i | i | 13µM | i
COc1cccc(N(C(=O)CCl)C(C(=O)NCCc2ccccc2)c2cccs2)c1 (stereo unspecified) | i | 0.71µM | i | 12µM | i | 9.3µM | 0.89µM | 0.5µM
CC1C/C(=N/NC(=O)c2ccc(CSc3nc4ccccc4[nH]3)cc2)CC(C)(C)C1 (stereo unspecified) | i | i | ? | i | i | ? | nt | nt
SMILES | AMA1-RON2 inh | HCV inhibitor | NS1 function inh | Pf growth 48h | SARS PLpro yeast | Pf growth 96h | HCV inh confirm | HCV cytotox
Nc1nc(CCl)nc(N(c2ccccc2)c2ccccc2)n1 | i | 0.56µM | ? | 5.2µM | i | 2.1µM | 1µM | i
CC(C)(C)c1ccc(O)cc1 | nt | nt | nt | i | nt | i | nt | nt
CCCCN1C(=O)C(C(=O)OCc2ccccc2)CC2=C1CCCC2=O (stereo unspecified) | i | i[8.37 µM] | nt | nt | nt | nt | nt | nt
Cc1sc2nc(SCC(=O)c3cccs3)n(Cc3ccco3)c(=O)c2c1C | i | i | i | ? | i | nt | ? | 2.8µM
Cc1ccc2nc(C)cc(C(=O)NC3CCCCCC3)c2c1 | i | i | nt | nt | i | nt | nt | nt
COC(=O)c1c(C(=O)OC)c2cccc3cc(-c4ccccc4)c4ccc1c4n32 | ? | 1.8µM | i | nt | i | ? | 5.6µM | ?
CC1(C)Oc2ccc3ccc(=O)oc3c2-c2cn[nH]c21 | i | 7.1µM | i | ? | i | 9.3µM | ? | ?
Cc1ccc(C(=O)NCC(=O)NNC(=O)CN(C)S(=O)(=O)c2ccc(Cl)cc2)s1 | i | i | nt | i | i | i | nt | nt
CCOC(=O)C1(Cc2ccccc2)CCN(Cc2ccon2)CC1 | i | i | i | ? | i | ? | nt | nt
CC(=O)Nc1ccc(CN(C)c2c(C)nc3ccc(C(=O)N4CCN(C(=O)c5ccco5)CC4)cn23)cc1 | i | nt | nt | nt | nt | nt | nt | nt
Cc1ccc(C(=O)Nc2ccncc2)c(Cl)c1 | i | ? | i | i | i | ? | nt | nt
Cc1ccc(Cn2c(SCC(=O)NCc3ccco3)nc3ccsc3c2=O)cc1 | i | 4.5µM | i | 13µM | i | ? | 11µM | i
CN1CCN(/N=C/c2ccc(Cl)c(Cl)c2)CC1 | i | ? | i | i | i | i | ? | i
O=C(Nc1ccc([N+](=O)[O-])cc1NC(=O)c1ccccc1)c1ccccc1 | i | i | nt | nt | nt | nt | nt | nt
CCN(CC)CCCOC(=O)C(OC)(c1ccccc1)c1ccccc1 | i | i | i | nt | i | i | nt | nt
COc1ccccc1C(=O)N1CCN(C(=O)c2oc3ccc(C)cc3c2C)CC1 | i | i | i | i | i | ? | nt | nt
CCCCC(=O)N(C)c1c(CC)nc2c(OCC(N)=O)cccn12 | i | nt | nt | nt | nt | nt | nt | nt
CCOC(=O)N1CCN(C(=O)CSc2ccc(-c3cccnc3)nn2)CC1 | nt | nt | nt | i | i | ? | nt | nt
CCOC(=O)c1ccc2c(c1)n(Cc1ccccc1)c(C)[n+]2CC | i | i | i | ? | i | i | nt | nt
NS(=O)(=O)c1ccc(CCNC(=O)COC(=O)C2CCN(c3ccc(C(F)(F)F)cn3)CC2)cc1 | i | i | nt | i | nt | i | nt | nt
CCCCCn1c(=O)c(C(=O)NCc2ccco2)c(O)c2ccccc21 | i | ? | i | ? | i | ? | 25µM | ?
C/C(CCC(C)C)=N\NC(=S)Nc1cc(S(=O)(=O)N2CCOCC2)ccc1N1CCOCC1 | i | i | nt | ? | i | ? | nt | nt
CCCC(=O)Nc1cccc(NC(=O)c2cccc([N+](=O)[O-])c2C)c1 | i | 7.9µM | i | i | i | i | 13µM | i
